From PubChem BioAssay (NCATS)
Values joined by “and” are separate entries in the source; they are usually repeats but may differ in a detail not shown here. Equal values may be shown once. Records with an inconclusive call do not appear. A structure can be active in one record and inactive in another. Active and inactive are the calls of the source. The call rests on the fitted dose curve; in most records, active means well fitted curve in the direction sought with a large enough effect; inconclusive means small, poorly fitted or top-dose-only effect, or another doubt; inactive means no such curve, though single readings can be large; an effect the other way counts as inactive or inconclusive.

Columns and labels:
TAB113 = assay: qHTS profiling for inhibitors of Plasmodium falciparum proliferation (AID 504749);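 further: 0% = DMSO vehicle and full inhibition = artemisinin control; nearly all actives have a fitted effect of over 60% in size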; conditions: P. falciparum in erythrocytes, SYBR Green DNA, 72 h; series mostly up to 28.7 µM
How it was run: (§1)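 In a 72 h erythrocytic culture (37 C, humidified, 5% CO2) at 2.5% hematocrit and 0.3% starting parasitemia, compounds were tested; SYBR Green I in detergent lysis buffer stained parasite DNA overnight.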

TAB165 = assay: as above; conditions: P. falciparum in erythrocytes, SYBR Green DNA, 72 h; series mostly up to 28.7 µM
How it was run: as §1

W2 = assay: as above; conditions: P. falciparum in erythrocytes, SYBR Green DNA, 72 h; series mostly up to 28.7 µM
How it was run: as §1

CRL-7250 = normal cell line; assay: Cytotoxic Profiling of Annotated Libraries Using Quantitative High-Throughput Screening (AID 1296008); conditions: Five cell lines viability, CellTiter-Glo ATP luminescence, 48-72 h; max response: stronger effect = lower value; further: nearly all actives have a fitted effect of over 60% in size; further: potency means the concentration at half of the fitted maximal effect; on max response: on the % scale 0 is the no-effect control and ±100 the full control effect
How it was run: (§2)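 Cytotoxicity was measured as CellTiter-Glo ATP luminescence, read after 10 min at room temperature. Compound treatment of the cells lasted 48 or 72 hr at 37 degrees Celsius in a qHTS format.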

HEK293 = assay: as above; conditions: Five cell lines viability, CellTiter-Glo ATP luminescence, 48-72 h; max response: stronger effect = lower value
How it was run: as §2

HaCat [1] = assay: as above; conditions: Five cell lines viability, CellTiter-Glo ATP luminescence, 48-72 h; max response: stronger effect = lower value
How it was run: as §2

KB-3-1 = assay: as above; conditions: Five cell lines viability, CellTiter-Glo ATP luminescence, 48-72 h; max response: stronger effect = lower value
How it was run: as §2

NIH3T3 [2] = assay: as above; conditions: Five cell lines viability, CellTiter-Glo ATP luminescence, 48-72 h; max response: stronger effect = lower value
How it was run: as §2

HACAT [3] = assay: qHTS assay to identify novel small-molecules to repurpose for Merkel cell carcinoma treatment (AID 1296009); conditions: MCC and control cell lines, CellTiter-Glo viability, 72 h; at 44.8 µM (top of the series) unless noted; further: nearly all actives have a fitted effect of over 60% in size; further: potency means the concentration at half of the fitted maximal effect
How it was run: (§3)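 Cell viability measured by CellTiter-Glo following 72 hr compound treatment at 37 degree celsius, with NPC and MIPE libraries tested in 8- and 11-point concentration series.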

HEK293T = assay: as above; conditions: MCC and control cell lines, CellTiter-Glo viability, 72 h; at 44.8 µM (top of the series) unless noted
How it was run: as §3

MCC-13 = assay: as above; conditions: MCC and control cell lines, CellTiter-Glo viability, 72 h; series mostly up to 46 µM
How it was run: as §3

MCC-26 = assay: as above; conditions: MCC and control cell lines, CellTiter-Glo viability, 72 h; series mostly up to 46 µM
How it was run: as §3

MKL-1 = assay: as above; conditions: MCC and control cell lines, CellTiter-Glo viability, 72 h; series mostly up to 46 µM
How it was run: as §3

MKL-2 = assay: as above; conditions: MCC and control cell lines, CellTiter-Glo viability, 72 h; series mostly up to 46 µM
How it was run: as §3

NIH3T3 [4] = assay: as above; conditions: MCC and control cell lines, CellTiter-Glo viability, 72 h; series mostly up to 44.8 µM
How it was run: as §3

UISO = assay: as above; conditions: MCC and control cell lines, CellTiter-Glo viability, 72 h; series mostly up to 46 µM
How it was run: as §3

WaGa = assay: as above; conditions: MCC and control cell lines, CellTiter-Glo viability, 72 h; series mostly up to 46 µM
How it was run: as §3

C33A = assay: Primary qHTS to identify gynecologic anti-cancer compounds using libraries of approved drugs and bioactive compounds (AID 1345084); conditions: Gynecologic cancer cell panel viability, ATPlite luminescence, 48 h; series mostly up to 57.5 µM; further: nearly all actives have a fitted effect of over 55% in size; further: potency means the concentration at half of the fitted maximal effect
How it was run: (§4)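 Luminescence from the ATPlite ATP-monitoring reagent indicates viable cell number; lower signal means cytotoxicity. Cells received compound 16 h after seeding and were exposed for 48 h across five concentrations.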

CAOV3 = assay: as above; conditions: Gynecologic cancer cell panel viability, ATPlite luminescence, 48 h; series mostly up to 57.5 µM
How it was run: as §4

CASKI = assay: as above; conditions: Gynecologic cancer cell panel viability, ATPlite luminescence, 48 h; series mostly up to 57.5 µM
How it was run: as §4

CS(=O)(=O)c1ccc(C2=C(c3ccccc3)C(=O)OC2)cc1
inactive: Potency (TAB113) | Potency (TAB165) | Potency (W2) | max response (CRL-7250) 3.58% and 2.56% | outcome (HEK293) | max response (HaCat [1]) -5.92% | outcome (HaCat [1]) | max response (KB-3-1) 20.7% and -2.3% and -12.9% | max response (NIH3T3 [2]) -4.55% | outcome (NIH3T3 [2]) | outcome (HACAT [3]) | outcome (HEK293T) | Potency (MCC-13) | Potency (MCC-26) | Potency (MKL-1) | Potency (MKL-2) | Potency (NIH3T3 [4]) | Potency (UISO) | Potency (WaGa) | Potency (C33A) | Potency (CAOV3) | Potency (CASKI)

CCOC(=O)[C@H](CCc1ccccc1)N[C@@H](C)C(=O)N1CCCC1C(=O)O (some centres not stated)
inactive: max response (CRL-7250) 3.69% | outcome (HEK293) | outcome (HaCat [1]) | max response (KB-3-1) 2.47% | outcome (NIH3T3 [2]) | outcome (HACAT [3]) | outcome (HEK293T) | Potency (MCC-13) | Potency (MCC-26) | Potency (MKL-1) | Potency (MKL-2) | Potency (NIH3T3 [4]) | Potency (UISO) | Potency (WaGa)

COc1cc(Nc2nc3ccccc3nc2NS(=O)(=O)c2ccc(NC(=O)c3ccc(C)c(OC)c3)cc2)cc(OC)c1
inactive: max response (CRL-7250) -27.1% and -5.83% | outcome (HEK293) | max response (HaCat [1]) -23.6% and -15% | max response (KB-3-1) 6.27% | outcome (KB-3-1) | max response (NIH3T3 [2]) -5.22% | outcome (NIH3T3 [2]) | outcome (HEK293T) | Potency (MCC-13) | Potency (MCC-26) | Potency (MKL-1) | Potency (MKL-2) | Potency (NIH3T3 [4]) | Potency (UISO) | Potency (WaGa) | Potency (C33A) | Potency (CAOV3) | Potency (CASKI)

CNC(=O)c1c(-c2ccc(F)cc2)oc2cc(N(CCO)S(C)(=O)=O)c(C3CC3)cc12
active: Potency (CRL-7250) 11.8 µM
inactive: max response (CRL-7250) -2.04% | outcome (HEK293) | max response (KB-3-1) -0.402% | max response (NIH3T3 [2]) -17.1% | outcome (HEK293T) | Potency (C33A) | Potency (CAOV3) | Potency (CASKI)

COc1nc(C)cnc1NS(=O)(=O)c1cccnc1-c1ccc(-c2nnco2)cc1
inactive: max response (CRL-7250) 1.92% and 1.59% | outcome (HEK293) | max response (HaCat [1]) 3.49% | outcome (HaCat [1]) | max response (KB-3-1) -0.147% | outcome (KB-3-1) | max response (NIH3T3 [2]) -2.15% | outcome (NIH3T3 [2]) | outcome (HACAT [3]) | outcome (HEK293T) | Potency (MCC-13) | Potency (MCC-26) | Potency (MKL-1) | Potency (MKL-2) | Potency (NIH3T3 [4]) | Potency (UISO) | Potency (WaGa) | Potency (C33A) | Potency (CAOV3) | Potency (CASKI)

c1cc(OCCN2CCCCC2)cc(-c2n[nH]c3ccc(-c4ncn[nH]4)cc23)c1
inactive: max response (CRL-7250) -3.49% | outcome (CRL-7250) | outcome (HaCat [1]) | max response (KB-3-1) -21.9% | max response (NIH3T3 [2]) -3.48% and 4.45% | outcome (HACAT [3]) | Potency (MCC-13) | Potency (MCC-26) | Potency (MKL-1) | Potency (C33A) | Potency (CAOV3) | Potency (CASKI)
active: Potency (WaGa) 18.7 µM

C[C@H](c1ccc(F)cc1CCCC(=O)O)N(c1cc(F)ccc1F)S(=O)(=O)c1ccc(Cl)cc1
inactive: max response (CRL-7250) -0.7% and -8.45% | max response (HEK293) -10.5% | outcome (HEK293) | outcome (HaCat [1]) | max response (KB-3-1) -5.45% and 4.45% | max response (NIH3T3 [2]) -19.7% and 4.43% | outcome (HACAT [3]) | outcome (HEK293T) | Potency (MCC-13) | Potency (MCC-26) | Potency (MKL-1) | Potency (MKL-2) | Potency (UISO) | Potency (WaGa) | Potency (C33A) | Potency (CAOV3) | Potency (CASKI)

Cn1c(=O)c(-c2c(Cl)cccc2Cl)cc2cnc(Nc3cccc(C(=O)O)c3)nc21
active: Potency (CRL-7250) 1.16 µM | Potency (HEK293) 2.31 µM | Potency (KB-3-1) 4.61 µM
inactive: max response (HEK293) -22.7% | outcome (HaCat [1]) | outcome (KB-3-1) | max response (NIH3T3 [2]) 3.27% | outcome (NIH3T3 [2]) | outcome (HACAT [3]) | Potency (MCC-13) | Potency (MCC-26) | Potency (MKL-1) | Potency (MKL-2) | Potency (NIH3T3 [4]) | Potency (UISO) | Potency (WaGa) | Potency (C33A) | Potency (CAOV3) | Potency (CASKI)

Nc1ccc(-c2ccc3ncc4ccc(=O)n(-c5cccc(C(F)(F)F)c5)c4c3c2)cn1
inactive: max response (CRL-7250) -76.7%
active: Potency (CRL-7250) 0.0461 µM | Potency (HaCat [1]) 2.64 µM and 2.91 µM | Potency (KB-3-1) 4.2 nM and 65.1 nM | Potency (NIH3T3 [2]) 20.9 nM and 103 nM | Potency (MKL-1) 0.148 µM | Potency (MKL-2) 0.132 µM | Potency (UISO) 0.0332 µM | Potency (WaGa) 0.372 µM | Potency (CAOV3) 0.631 µM | Potency (CASKI) 1 µM

Clc1ccc(C2(c3ccc(-c4cn[nH]c4)cc3)CCNCC2)cc1
active: Potency (CRL-7250) 3.72 µM and 7.31 µM | Potency (HEK293) 5.26 µM and 10.3 µM | Potency (HaCat [1]) 13 µM | Potency (KB-3-1) 16.6 µM and 16.4 µM
inactive: outcome (HaCat [1]) | outcome (HACAT [3]) | Potency (MCC-26) | Potency (MKL-2)

COc1nccc(-c2c(-c3ccc(F)cc3)ncn2C2CCNCC2)n1
active: Potency (HEK293) 3.32 µM
inactive: max response (CRL-7250) -23.7% and 3.35% | max response (HEK293) -20% | max response (HaCat [1]) -7.28% and 1.1% | max response (KB-3-1) -17.7% | outcome (KB-3-1) | max response (NIH3T3 [2]) -16.2% | Potency (MCC-13) | Potency (MCC-26) | Potency (MKL-1) | Potency (MKL-2) | Potency (UISO) | Potency (WaGa) | Potency (C33A) | Potency (CAOV3) | Potency (CASKI)
